Sampled rows, rich in hits. Any-hit rate of the full collection: about 3.8%.
Nrf2 block: Nrf2 pathway inhibition; A549 ARE-Fluc reporter, luciferase luminescence, 18-24 h; Potency, µM (doses to about 46 µM), without a hit: at the highest dose activity change, negative = inhibition, usual class: inhibitors; actives 2.1% (n = 360,000); AID 504444; note: % is set by controls: 0 for no effect and ±100 for the full control effect; nearly all actives have a fitted effect of over 60% in size
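Concentration-response testing used A549 ARE_Fluc cells at 5000 cells/well. Following an 18-24 h compound incubation, viability was read by fluorescence (Ex 405/Em 525) and luciferase output by luminescence.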
HepG2 viability: HepG2 cytotoxicity, counter-screen for TGF-b inhibitors; actives 0.76% (n = 410,000); Potency, µM (doses to about 46.1 µM), inactives show at the highest dose activity change, negative = cytotoxicity, hits mostly cytotoxic; HepG2 CAGA-GFP viability, ATP luminescence, 18 h
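CellTiter-Glo luminescence gave cytotoxicity after 18 hours at 37 degrees C. The cells were HepG2 CAGA-GFP in 1% FBS DMEM, stimulated with 500 pg/mL TGF-beta after compound addition. %Activity was normalised to no-cell wells (complete cell-killing) and DMSO (no toxicity), and curves were fitted and classified.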
ATXN2 expr inh: inhibitors of ATXN2 expression. actives 0.72% (n = 360,000). HEK-293 ATXN2-luciferase reporter, luminescence, 24 h. Potency, µM (highest dose often 57 µM), without a hit: at the highest dose activity change, negative = inhibition, actives largely listed as inhibitors. AID 1745845; note: % is set by controls: 0 for no effect and ±100 for the full control effect; nearly all actives have a fitted effect of over 55% in size
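qHTS (up to 57 uM final) was run with 24 h compound exposure of reporter cells at 37 °C. Each well was multiplexed: SteadyGlo luminescence measured ATXN2-luciferase expression after a fluorogenic Gly-Phe-AFC viability readout (25 uM final).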
TGFb inhibitor: TGF-b pathway inhibition. HepG2 CAGA-GFP TGF-b/SMAD3 reporter, GFP fluorescence, 18 h; TGF-beta stimulated, 500 pg/mL final. Potency, µM (titrated, usually from 46.1 µM), inactives show top-dose activity, negative = inhibition, actives largely listed as inhibitors. actives 1.2% (n = 410,000). AID 588855; note: % is set by controls: 0 for no effect and ±100 for the full control effect; nearly all actives have a fitted effect of over 65% in size
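Per well, imaged GFP fluorescence of HEPG2 CAGA-GFP cells gives the signal; cells get compound, then TGF-beta (500 pg/mL final), 18 h at 37 degrees C; %Activity versus -TGF-beta and +DMSO controls.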
A549 tox: counter-screen for Nrf2 inhibitors: cytotoxicity in A549 cells; A549 ARE-Fluc cells, CellTiter-Fluor viability, 18-24 h; AID 504648; actives 0.16% (n = 390,000); Potency, µM (series often up to 46 µM), for inactives: at the highest dose activity change, negative = cytotoxicity, usual class: inhibitors; note: % is set by controls: 0 for no effect and ±100 for the full control effect
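A549 ARE-Fluc cells in 5% FBS OPTI-MEM, 5000 cells/well, rested 2 h then exposed to compounds in concentration-response for 18-24 h at 37 °C. Viability by CellTiter-Fluor fluorescence (Ex 405/Em 525) after 30 min; luciferase luminescence (BugLite, 15 min, RT) read afterwards.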
S2 tox: viability counter-screen for ATXN expression inhibitors | S2 cells (HEK-293 line with an ATXN2-luciferase reporter) viability, CellTiter-Fluor protease fluorescence, 24 h | Potency, µM (series often up to 56.7 µM), hits mostly cytotoxic | actives 0.49% (n = 400,000); note: nearly all actives have a fitted effect of over 40% in size
Numbers without * were called inactive; i = inactive; ? = inconclusive; . = not tested or not shown; [ ] = remark or other dose. Calls come from the whole dose curve; as a rule, active = well fitted curve in the direction sought with a large enough effect; inconclusive = small, poorly fitted or top-dose-only effect, or another doubt; inactive = no such curve, though single readings can be large; an effect the other way counts as inactive or inconclusive. Potency is the fitted concentration of half-maximal effect.

SMILES	Nrf2 block	HepG2 viability	ATXN2 expr inh	TGFb inhibitor	A549 tox	S2 tox
O=C(N/N=C/c1ccc([N+](=O)[O-])s1)c1cccc(Br)c1	21µM*	-43%	-34%	?	?	?
COc1cc2c(cc1OC)/C(=C/C(=O)c1cccc([N+](=O)[O-])c1)NCC2	13µM*	-17%	-31%	-10%	?	i
Cc1ccc(NC(=O)C(=Cc2ccc(C(=O)O)cc2)C(=O)Nc2ccc(C)cc2C)c(C)c1	?	10µM*	.	7.1µM*	?	?
Cc1ccccc1Nc1nc(Nc2ccccc2C)nc(SC2=NCCS2)n1	26µM*	-22%	?	?	-22%	?
COc1ccc(F)cc1-c1cc(C(=O)Nc2ccc(C)c(NS(C)(=O)=O)c2)[nH]n1	.	-28%	25µM*	37%	.	3.5µM*
CCN(c1ccccc1)S(=O)(=O)c1nnc(NC(=O)C(C)Oc2ccccc2)s1 (stereo unspecified)	?	-34%	6%	?	0%	i
NCc1nc2cccnc2n1Cc1ccccc1Cl	8%	1%	15%	-4%	-16%	i
CCn1cc(C(=O)N2CCN(c3cccc(C(F)(F)F)c3)CC2)c2cc(OC)c(OC)cc2c1=O	?	-27%	?	?	?	i
O=C(NC(CSCc1ccccc1)C(=O)N/N=C/c1ccc(O)cc1O)c1ccc([N+](=O)[O-])cc1 (stereo unspecified)	.	-61%	3.2µM*	?	-13%	i
COc1ccc(SC[C@H](Cc2ccccc2)N2CC[C@@H](C(C)(C)C)CCC2=O)cc1	12%	4%	-36%	?	-8%	?
O=C(COc1ccccc1-c1ccccc1)N/N=C/c1ccc2ccccc2c1	?	-55%	?	7.1µM*	-10%	?
CCCN(CC(=O)Nc1ccccc1OC)CC(=O)c1c(N)n(Cc2ccccc2)c(=O)n(C)c1=O	13µM*	-41%	.	?	-19%	i
CC(C)Sc1nc(N2CCOCC2)c2c3c(sc2n1)COC(C)(C)C3	15µM*	-22%	-4%	9%	.	i
Cc1n[nH]c(C)c1S(=O)(=O)N1CCN(C(=O)c2ccco2)CC1	.	-8%	3%	9%	?	i
O=C(Nc1cccc(C(F)(F)F)c1)Nc1ccc2nc([C@@H]3O[C@H](CO)[C@@H](O)[C@H](O)[C@H]3O)[nH]c2c1	.	0%	19%	-6%	.	i
Cc1ccc(CNC(=O)N[C@@H](Cc2ccccc2)C(=O)O)cc1	-4%	12%	6%	?	2%	i
CCCC(=O)NC(c1ccco1)c1cc(Cl)c2cccnc2c1O (stereo unspecified)	?	-17%	25µM*	-3%	?	?
CC1CN(CCCCOc2ccc(Cl)c3ccccc23)CC(C)O1 (stereo unspecified)	-10%	-59%	-33%	16µM*	3%	i
CCCCCCCNC(=O)C1(CC2CC(c3ccc(Cl)cc3)=NO2)CCNCC1 (stereo unspecified)	23%	18µM*	28µM*	?	?	.
COC(=O)N/N=C/c1cn(Cc2ccccc2F)c2ccccc12	-5%	-24%	-18%	?	0%	i
Cc1csc(NC(=O)CCc2c(C)nc3cc(-c4ccc(Cl)cc4)nn3c2C)n1	1.5µM*	-23%	?	?	0%	i
CC(=O)Nc1sc2c(c1-c1nc3ccccc3s1)CNC2	.	.	22µM*	.	.	.
O=C(NCc1ccco1)c1cc2cc3ccc(Cl)cc3nc2o1	23µM*	-4%	-28%	-3%	?	i
O=C(O)CSCC(=O)Nc1cc(C(F)(F)F)ccc1Cl	3%	-6%	5%	-18%	0%	i
O=C(OCc1c(-c2ccccc2)ncc2ccccc12)c1ccc(Br)cc1	15µM*	2%	-23%	-1%	-6%	i
SMILES	Nrf2 block	HepG2 viability	ATXN2 expr inh	TGFb inhibitor	A549 tox	S2 tox
O=C(/C=C/c1ccccc1)Oc1cccc2cccnc12	-12%	4µM*	.	4µM*	-2%	i
O=C1N(Cc2ccccc2)CC2(Br)COCOC12O (stereo unspecified)	-8%	9%	9%	-2%	1%	i
COc1ccccc1CNc1nc(NCc2cccs2)nc2ccsc12	.	-34%	?	11µM*	.	?
C[C@@H]1CN([C@H](C)CO)C(=O)c2c(c3ccccc3n2C)-c2ccccc2CO[C@H]1CN(C)Cc1ccc(Oc2ccccc2)cc1	.	-52%	?	16µM*	.	?
Clc1ccc(N2CCN(c3ccnc(Cl)n3)CC2)cc1	16µM*	2%	0%	0%	-7%	i
Cn1nnnc1Sc1ncnc2scc(Br)c12	-19%	-37%	18µM*	2.2µM*	-1%	i
CCOc1ccc(S(=O)(=O)NCCC(=O)N2CCN(c3ccccc3O)CC2)cc1	?	-30%	-1%	0%	-5%	i
C=C1C(=O)[C@@]23C(CC[C@@H]1[C@H]2O)[C@@]12CO[C@]3(O)[C@@H](O)[C@@H]1C(C)(C)CC[C@@H]2O (stereo partly specified)	.	.	9.7µM*	.	.	.
CCc1ccc(Nc2n[n+](-c3ccccc3)c(-c3c(Cl)cccc3Cl)s2)cc1	?	-108%	10µM*	7.1µM*	?	10µM*
CCOC(=O)c1ccc(NC(=S)NCCc2ccc(F)cc2)cc1	1%	-1%	-1%	-3%	5%	i
COc1cc2nc(N3CCN(c4cc(C)ccc4C)CC3)nc(N)c2cc1OC	-16%	11µM*	?	?	-5%	.
Cc1ccc(N2CC3=C(C2=O)C(c2ccc(Br)cc2)NC(=O)N3C)cc1 (stereo unspecified)	1%	-4%	9%	-3%	1%	i
COc1ccc(Cl)cc1NC(=O)COC(=O)c1c(-c2ccccc2)noc1C	10µM*	-14%	.	-22%	-1%	i
COc1cccc(OC(=O)CSc2nnc(-c3cccs3)o2)c1	?	11%	.	20%	12%	.
CCCCN(C(=O)c1ccc(NC2CC2)c([N+](=O)[O-])c1)c1c(N)n(CC(C)C)c(=O)[nH]c1=O	-12%	-1%	-5%	1%	-5%	i
O=C(Nc1ccc(F)cc1)N1CCC(c2nc3c(nnn3Cc3cccc(Cl)c3)c(=O)[nH]2)CC1	21µM*	-11%	-18%	-27%	?	i
CCNC1=C(Cl)C(=O)c2ccccc2C1=O	?	13µM*	-23%	?	?	i

Bioassay records deposited in PubChem by National Center for Advancing Translational Sciences (NCATS).
